Nrf2 block – Nrf2 qHTS screen for inhibitors; AID 504444, 2011; 360,000 compounds, 2.1% hits; Potency, µM (top dose mostly 46 µM), without a hit: at the highest dose activity change, negative = inhibition, usual class: inhibitors; A549 ARE-Fluc reporter, luciferase luminescence, 18-24 h; also: % is scaled to controls: 0 for no effect and ±100 for the full control effect; nearly all actives have a fitted effect of over 60% in size
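Cells were seeded and rested 2 h, then exposed to compounds for 18-24 h. CellTiter-Fluor was read first as a viability measure. BugLite was added 15 min before the final luminescent read of ARE-luciferase activity in A549 cells.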
A549 tox-1 – Nrf2 qHTS screen for inhibitors: counterscreen for cytotoxicity | A549 ARE-Fluc cells, CellTiter-Fluor viability, 18-24 h | Potency, µM (top dose mostly 46 µM), inactives show at the top dose activity change, negative = cytotoxicity, usual class: inhibitors | 390,000 compounds, 0.16% hits; also: % is scaled to controls: 0 for no effect and ±100 for the full control effect
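Cytotoxicity counterscreen: CellTiter-Fluor fluorescence was measured in A549 ARE_Fluc cells after 18-24 h of compound exposure in a concentration series. The subsequent BugLite luminescent read reports ARE-luciferase activity.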
TrxR1 substrate – qHTS Assay for Substrates of Mammalian Selenoprotein Thioredoxin Reductase 1 (TrxR1): qHTS | Potency, µM (highest dose often 114 µM), inactives show top-dose activity change, negative = substrate turnover | purified TrxR1 substrate turnover, NADPH consumption readout | AID 588456, 2011 | Thioredoxin reductase 1, cytoplasmic (Rattus norvegicus), O89049 | 390,000 compounds, 0.01% hits; also: % is scaled to controls: 0 for no effect and ±100 for the full control effect; nearly all actives have a fitted effect of over 50% in size
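Rat TrxR1, dispensed at 90 nM, was prereduced with 400 uM NADPH (final) for 5 min at ~22 deg C, then incubated with compound 15 min before 400 uM selenite. A first-read NADPH fluorescence drop versus no-compound background flagged substrates.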
Nrf2 ARE act – qHTS of Nrf2 Activators; AREc32 ARE-luciferase reporter (MCF7-derived line), luminescence, 24 h; Potency, µM (series often up to 46.1 µM), for the others: top-dose activation, hits mostly activators; 410,000 compounds, 0.31% hits; AID 624171, 2012; also: % of control where 0% means no effect; nearly all actives have a fitted effect of over 65% in size
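For detection, Steady-Glo was added and plates sat 30 min at RT; before that, AREc32_Fluc cells grown overnight in OPTI-MEM/5% FBS had been treated with 23 nL compound for 24 hr at 37 deg C.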
GALK inh – qHTS Assay for Inhibitors of Human Galactokinase (GALK); 270,000 compounds, 0.007% hits; AID 1868, 2009; P51570; Potency, µM (highest dose often 57.5 µM), inactives show at the top dose activity change, negative = inhibition, most hits filed as inhibitors; Purified GALK, Kinase-Glo residual ATP luminescence; also: % is scaled to controls: 0 for no effect and ±100 for the full control effect
Target sequence (P51570 whole entry, looked up): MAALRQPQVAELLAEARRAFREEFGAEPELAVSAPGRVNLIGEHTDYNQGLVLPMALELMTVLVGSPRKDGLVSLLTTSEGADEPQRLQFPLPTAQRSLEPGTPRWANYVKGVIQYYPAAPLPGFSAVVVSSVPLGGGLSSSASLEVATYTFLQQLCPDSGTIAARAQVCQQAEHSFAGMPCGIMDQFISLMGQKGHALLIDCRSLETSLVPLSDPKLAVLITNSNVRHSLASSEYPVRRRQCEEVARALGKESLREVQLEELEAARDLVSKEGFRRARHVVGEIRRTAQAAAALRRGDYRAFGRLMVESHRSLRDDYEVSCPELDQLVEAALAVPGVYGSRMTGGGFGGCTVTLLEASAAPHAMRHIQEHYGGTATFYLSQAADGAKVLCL
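Human GALK (5 nM) with 35 uM ATP and 100 uM galactose in 20 mM HEPES pH 8.0, 5 mM MgCl2, 60 mM NaCl, 1 mM DTT, 0.01% BSA. After 1 h at room temperature, leftover ATP was read by Kinase-Glo Plus luminescence.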
TrxR1 inh – qHTS Assay for Inhibitors of Mammalian Selenoprotein Thioredoxin Reductase 1 (TrxR1): qHTS | AID 588453, 2011 | Potency, µM (series often up to 114 µM), without a hit: top-dose activity change, negative = inhibition, hits mostly inhibitors | 390,000 compounds, 1% hits | Thioredoxin reductase 1, cytoplasmic (Rattus norvegicus), O89049 | recombinant rTrxR1, NADPH fluorescence consumption, selenite substrate; also: % is scaled to controls: 0 for no effect and ±100 for the full control effect; nearly all actives have a fitted effect of over 65% in size
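Rat TrxR1 (90 nM in the dispensed reagent) was pre-reduced with 400 uM NADPH for 5 min at room temperature, then incubated with compound for 15 min. After 400 uM selenite was added, NADPH fluorescence (Ex 340/Em 450 nm) was followed for 8 min.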
FLuc counter 3 – Nrf2 qHTS screen for inhibitors: Purified Fluc Biochemical Counterscreen for Hit Validation; shares compounds with Nrf2 block; purified firefly luciferase, luminescence inhibition; Potency, µM (highest dose often 57.5 µM), for inactives: top-dose activity change, negative = inhibition, hits mostly inhibitors; 1,400 compounds, 4% hits; also: % is scaled to controls: 0 for no effect and ±100 for the full control effect; nearly all actives have a fitted effect of over 65% in size
A549 tox-2 – Nrf2 qHTS screen for inhibitors: A549 ARE-Fluc Cytotoxicity Counterscreen for Hit Validation; shares compounds with Nrf2 block; 1,400 compounds, 2% hits; A549 ARE-Fluc cells, cytotoxicity counterscreen; Potency, µM (series often up to 46.1 µM), inactives show at the top dose activity change, negative = cytotoxicity, usual class: inhibitors;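 also: cells exposed to compounds for 18 to 24 hours; % is scaled to controls: 0 for no effect and ±100 for the full control effect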
ARE-Fluc inh – Nrf2 qHTS screen for inhibitors: Nrf2 A549 ARE-Fluc Confirmation Assay for Hit Validation. shares compounds with Nrf2 block. A549 ARE-firefly luciferase reporter, luminescence. Potency, µM (titrated, usually from 46.1 µM), for the others: top-dose activity change, negative = inhibition, usual class: inhibitors. 1,400 compounds, 74% hits; also: % is scaled to controls: 0 for no effect and ±100 for the full control effect; nearly all actives have a fitted effect of over 65% in size
* = called active by the depositor; ? = inconclusive; nt = not tested or not shown; [ ] = another dose, or the depositor's remark. Most compounds without a hit are left out; they make up all but 3% or so of the library. Calls follow the shape of the dose curve; as a rule, active = well fitted curve in the direction sought with a large enough effect; inconclusive = small, poorly fitted or top-dose-only effect, or another doubt; inactive = no such curve, though single readings can be large; an effect the other way counts as inactive or inconclusive. Potency is read from the fitted curve at half-maximal effect.

SMILES	Nrf2 block	A549 tox-1	TrxR1 substrate	Nrf2 ARE act	GALK inh	TrxR1 inh	FLuc counter 3	A549 tox-2	ARE-Fluc inh
CCOC(=O)c1ccc(-n2c(N)c(C(=O)OC)c3nc4ccccc4nc32)cc1	nt	0%	168%[57.1 µM]	5%	nt	?	nt	nt	nt
CCCCn1c(SCC(=O)Nc2nnc(C(C)C)s2)nc2c1c(=O)n(C)c(=O)n2C	7.3µM*	?	6%	-1%	-4%	14%	1%	-18%	16µM*
CCn1c(C)cc(C(=O)CN2C(=O)c3ccccc3S2(=O)=O)c1C	3.7µM*	-3%	-9%	-2%	nt	-14%	8.5µM*	3%	nt
COc1ccc(-c2cc(C(=O)NCc3ccc(F)cc3)c3c(-c4ccc(F)cc4)[nH]nc3n2)cc1OC	nt	?	23%[57.1 µM]	1%	nt	13%[57.1 µM]	nt	nt	nt
O=C(Nc1nc(-c2ccc(S(=O)(=O)N3CCOCC3)cc2)cs1)c1ccccc1	4.6µM*	-17%	8%[57.1 µM]	5%	0%	8%[57.1 µM]	?	3%	nt
Nc1cc[n+](CC(=O)c2ccc3c(c2)OCCO3)cc1	2.1µM*	?	1%	-1%	1%	11%	-4%	?	5.8µM*
Cc1ccccc1C(=O)N1CCN(c2ccc(NC(=O)c3cccc(OC(C)C)c3)cc2)CC1	0%	-1%	-7%	0%	-1%	-10%	nt	nt	nt
COc1ccc(-c2nnc(NC(=O)c3ccc([N+](=O)[O-])o3)o2)c(OC)c1	?	?	-15%	?	4%	?	nt	nt	nt
CCN(C(=O)c1noc2c1COc1ccc(C)cc1-2)c1cccc(C)c1	?	-1%	-5%	0%	nt	0%	nt	nt	nt
Cc1ccc(-c2nn3c(C)nnc3c3ccccc23)cc1S(=O)(=O)NCC(C)O (configuration not stated)	nt	-3%	-11%[57.1 µM]	?	nt	-9%[57.1 µM]	nt	nt	nt
Cc1cc(Cl)c(S(=O)(=O)NC2CCCC2)cc1OCC(=O)NC1CCCCC1	6.5µM*	-30%	-12%	0%	1%	-13%	3%	-13%	7.3µM*
Cc1ccc(-c2nc3ccccc3o2)cc1NC(=O)Cc1ccc(Cl)cc1	10%	2%	5%	0%	nt	13%	nt	nt	nt
COc1ccccc1NS(=O)(=O)c1cccc(C(=O)NC2CCN(Cc3ccccc3)CC2)c1	2.3µM*	?	9%[57.1 µM]	2%	nt	17%[57.1 µM]	-1%	-20%	?
COc1ccc2c(c1)CCc1c(C(=O)Nc3c(C)nn(Cc4ccc(Cl)cc4)c3C)noc1-2	-13%	-2%	4%	0%	nt	-9%	nt	nt	nt
CN(CC(=O)Nc1ccc(OC(F)(F)F)cc1)C(=O)c1ccc(N2CCCC2=O)cc1	2.9µM*	-6%	3%	0%	nt	15%	2%	1%	5.2µM*
COc1cccc(C(=O)N(Cc2ccccc2)Cc2cc3cc4c(cc3[nH]c2=O)OCCO4)c1	2.6µM*	-18%	20%[57.1 µM]	0%	2%	-7%[57.1 µM]	-4%	-23%	?
COc1cc(Cl)c(NC(=O)c2cc(CN3CCCC3)on2)c(OC)c1	10%	5%	0%	4%	nt	5%	nt	nt	nt
CCC1(c2ccc(F)cc2)NC(=O)N(CC(=O)Nc2ccc(N3CCCCC3)cc2)C1=O (configuration not stated)	6%	-1%	-13%	4%	nt	-6%	nt	nt	nt
COc1ccc(N2CC(C(=O)Nc3ccc(S(=O)(=O)N4CCCC4)cc3)CC2=O)cc1 (configuration not stated)	-22%	2%	-4%[0.0914 µM]	2%	0%	2%	nt	nt	nt
Cc1nnsc1C(=O)Nc1ccc(S(=O)(=O)N2CCC(C)CC2)cc1	9.2µM*	-15%	-8%	0%	8%	-7%	-1%	0%	5.2µM*
Cc1ccc(S(=O)(=O)CCC(=O)Nc2ccc(Br)cc2C)cc1	-3%	5%	-2%	1%	nt	-7%	nt	nt	nt
COc1ccc(Cn2c(C(=O)O)c(CNCc3cccs3)c3ccc(C)cc32)cc1	-22%	?	-6%	6%	nt	-4%	nt	nt	nt
Clc1ccc(OCCN2CCN(c3ncnc4sccc34)CC2)cc1	0.26µM*	-5%	-1%	-1%	1%	-7%	2%	-6%	0.46µM*
Cc1ccc(F)cc1NC(=O)N1CCN(c2ccnc3cc(Cl)ccc23)CC1	9.2µM*	-17%	5%	-1%	nt	22%	-1%	-3%	9.2µM*
O=C(Nc1cccc(F)c1)C1CC(=O)N(c2ccc(Br)cc2)C1 (configuration not stated)	-7%	1%	5%[57.1 µM]	1%	0%	16%[57.1 µM]	nt	nt	nt
SMILES	Nrf2 block	A549 tox-1	TrxR1 substrate	Nrf2 ARE act	GALK inh	TrxR1 inh	FLuc counter 3	A549 tox-2	ARE-Fluc inh
O=C(N/N=C/c1ccc(Cl)cc1Cl)c1ccncc1	1%	-1%	-1%	0%	6%	18%	nt	nt	nt
CCN(CC)C(=O)COC(=O)c1ccc(O)cc1	1%	4%	4%[57.1 µM]	0%	-3%	10%[57.1 µM]	nt	nt	nt
CCOC(=O)N1CCN(S(=O)(=O)c2ccc(C(=O)NNc3nc4ccc(Cl)cc4s3)cc2)CC1	5.8µM*	?	6%[57.1 µM]	0%	nt	17%[57.1 µM]	-12%	-19%	7.3µM*
CC(=O)c1sc2nc(-c3cccs3)cc(C(F)(F)F)c2c1N	10%	12%	3%	6.3µM*	1%	-13%	nt	nt	nt
COc1cc(NC(=O)CC2C(=O)N(c3ccccc3)C(=O)N2Cc2ccc(F)cc2)cc(OC)c1 (configuration not stated)	nt	1%	0%[57.1 µM]	5%	nt	14%[57.1 µM]	nt	nt	nt
O=[S+]([O-])(c1ccc2c(c1)OCCO2)N1CCN([S+](=O)([O-])c2ccc(F)cc2Br)CC1	-11%	4%	nt	nt	nt	nt	nt	nt	nt
COc1ccc(CCNc2ncnc3c2oc2ccccc23)cc1OC	5.2µM*	-8%	4%	3%	-1%	4%	-19%	-13%	4.1µM*
COc1ccc(C(=O)COC(=O)Cn2nnc3ccccc32)cc1Br	4%	1%	1%	2%	-5%	15%	nt	nt	nt
